Data: PubChem BioAssay (NCATS)
Values without a mark were called inactive. Inconclusive results are not listed. Where a call stands in place of a potency, no number is given. Active and inactive are the calls of the source. Calls follow the shape of the dose curve; as a rule, active = well fitted curve in the direction sought with a large enough effect; inconclusive = small, poorly fitted or top-dose-only effect, or another doubt; inactive = no such curve, though single readings can be large; an effect the other way counts as inactive or inconclusive.

What was measured:
[1] = biological target: Glutathione peroxidase 1 (Homo sapiens) (UniProt P07203); assay: Primary qHTS Assay for Inhibitors of Recombinant Selenoprotein Glutathione Peroxidase 1 (GPX1) (AID 1845191); also: nearly all actives have a fitted effect of over 65% in size
Sequence of Glutathione peroxidase 1 (Homo sapiens) (P07203 whole entry, looked up): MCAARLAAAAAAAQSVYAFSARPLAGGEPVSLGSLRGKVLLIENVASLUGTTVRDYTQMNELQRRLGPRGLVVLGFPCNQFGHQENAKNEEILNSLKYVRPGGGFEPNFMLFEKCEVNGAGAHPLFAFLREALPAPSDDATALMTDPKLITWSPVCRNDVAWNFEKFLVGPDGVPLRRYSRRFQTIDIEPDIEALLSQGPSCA
Outline: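 NADPH consumption tracked by fluorescence at 340/450 nm between t=0 and t=15 min, room temperature. Final mix: 10 nM GPX1, 100 nM glutathione reductase, 1 mM GSH, 0.5 mM NADPH, 0.5 mM cumene hydroperoxide, 0.01% BSA; 30 min compound–enzyme preincubation.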

[2] = biological target: Phospholipid hydroperoxide glutathione peroxidase GPX4 (Homo sapiens) (UniProt P36969); assay: Primary qHTS Assay for Inhibitors of Recombinant Selenoprotein Glutathione Peroxidase 4 (GPX4) (AID 1845192); also: nearly all actives have a fitted effect of over 65% in size; as to activity change, negative = inhibition: series mostly up to about 50 µM
Sequence of Phospholipid hydroperoxide glutathione peroxidase GPX4 (Homo sapiens) (P36969 whole entry, looked up): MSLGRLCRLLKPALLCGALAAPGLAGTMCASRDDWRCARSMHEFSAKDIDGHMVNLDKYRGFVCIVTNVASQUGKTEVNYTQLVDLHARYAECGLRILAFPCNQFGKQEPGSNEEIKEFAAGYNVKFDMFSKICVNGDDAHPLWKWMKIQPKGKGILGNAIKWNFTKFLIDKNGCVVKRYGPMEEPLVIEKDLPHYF
Outline: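 NADPH consumption followed by fluorescence at 340/450 nm, t=0 and after 15 min at room temperature. Reaction started with cumene hydroperoxide (0.5 mM final) after 30 min compound–GPX4 preincubation; final 200 nM GPX4, 100 nM GR, 1 mM GSH, 0.5 mM NADPH.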

[3] = biological target: Luciferin 4-monooxygenase (Photinus pyralis) (UniProt P08659); assay: Primary firefly luciferase (FLuc) qHTS assay for identification of artifact compounds. (AID 1845220); also: nearly all actives have a fitted effect of over 60% in size; as to activity change, negative = inhibition: series mostly up to about 54 µM
Outline: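 Compounds sat 15 min at room temperature with 10 uM luciferin and 10 uM ATP (pH 7.6 Tris acetate). Firefly luciferase (10 nM final) was then added, and luminescence was read 5 min later. Data normalized to no-enzyme and DMSO controls were Hill-fitted.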

[4] = Primary fluorescence-based thiol-reactive (MSTI) qHTS assay for identification of artifact compounds. (AID 1845221); also: nearly all actives have a fitted effect of over 65% in size; also: potency is read from the fitted curve at half-maximal effect;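 as to activity change, negative = thiol reactive: series mostly up to about 54 µM; thiol-reactive compounds lower the probe fluorescence signal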
Outline: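 A multi-concentration qHTS design tested compounds against 4 uM MSTI, pH 7.4 phosphate-buffered saline. Plates were protected from light for 1 h at room temperature before imaging fluorescence.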

[5] = system: Nanoluciferase (engineered Oplophorus gracilirostris luciferase); assay: Primary Nanoluciferase (NLuc) qHTS assay for identification of artifact compounds. (AID 1845222); also: series mostly up to about 54 µM
Outline: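 Luminescence from secreted NLuc (filtered, 1:55-diluted S16 cell medium) read 5 min after Nano-Glo substrate; compounds preincubated 15 min, RT. Hill fits of inhibition normalized to DMSO and no-enzyme.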

[6] = Primary redox qHTS assay for identification of artifact compounds. (AID 1845223); also: potency is read from the fitted curve at half-maximal effect
Outline: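 Redox-cycling detection via DTT (250 uM final) oxidation coupled to Amplex Red (25 uM)/HRP (250 mU/mL) in HBSS. 15 min preincubation plus 30 min after DTT, room temperature. Ex/Em 525/598 nm; 4-parameter Hill fit against DMSO and 10 uM DA3003.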

Row | Compound | Potency [1] | Potency [2] | Potency [3] | Potency [4] | Potency [5] | Potency [6] | activity change, negative = inhibition [3] | activity change, negative = thiol reactive [4] | activity, negative = inhibition [5] | redox activity (% of DA3003) [6]
1 | O=C(Nc1ccn[nH]1)c1c(F)cccc1F | inactive | inactive | inactive | inactive | inactive | inactive |  |  |  | 
2 | C[C@H](C(=O)NC1CCCC1)N(C(=O)Cn1nnc(-c2ccc3c(c2)OCO3)n1)C1CCCCC1 | inactive | inactive | inactive | inactive | inactive | inactive |  |  |  | 
3 | O=C(Nc1ccc(S(=O)(=O)C(F)(F)F)cc1)C1=CCN(c2ncccc2C(F)(F)F)CC1 | inactive | inactive | inactive | inactive | inactive | inactive |  |  |  | 
4 | C/C(=C\CC[C@@H](C)[C@H]1CC(O)[C@@]2(C)C3CC[C@H]4C(C)(C)[C@@H](OC5OCC(O)C(O)C5OC5OC(CO)C(O)C(O)C5O)CC[C@@]45C[C@@]35CC(O)[C@]12C)C(=O)O (stereo partly specified) | inactive | inactive | inactive | inactive | inactive | inactive |  |  |  | 
5 | CC(C)(O[C@@H]1O[C@H](CO)[C@@H](O)[C@H](O)[C@H]1O)C(OC(=O)/C=C\c1ccc(O)cc1)C(=O)OCc1ccc(O[C@@H]2O[C@H](CO)[C@@H](O)[C@H](O)[C@H]2O)cc1 (stereo partly specified) | inactive | inactive | inactive | inactive | inactive | inactive |  |  |  | 
6 | CC(=O)NC1=NN(C(C)=O)C(C)(c2ccccc2)S1 (stereo unspecified) | inactive | inactive | inactive | inactive | inactive | inactive |  |  |  | 
7 | O=c1[nH]ccc2cc(OC3CCNCC3)ccc12 | inactive | inactive | inactive | inactive | inactive | inactive |  |  |  | 
8 | CCCCNc1ncc2c(-c3ccc(F)cc3)nn(CC3CCC(N)CC3)c2n1 (stereo unspecified) | inactive | inactive | inactive | inactive | inactive | inactive |  |  |  | 
9 | COCC1OC(OC(C)(C)C2CCC3(C)C=C(C4CCC5C4(C)CC(O)C4OC(C(C)(C)OC6OC(CO)C(O)C(O)C6NC(C)=O)CCC45C)CCC3O2)C(NC(C)=O)C(O)C1O (stereo unspecified) | inactive | inactive |  |  |  |  | 0.545% [at 11.6 µM] | 5.19% [at 11.5 µM] | -0.592% [at 11.6 µM] | 3.42% [at 11.5 µM]
10 | NC1CCC(Nc2cc(-c3cccc(NCc4cccc(F)c4)n3)c(Cl)cn2)CC1 (stereo unspecified) | inactive | inactive | inactive | inactive | inactive | inactive |  |  |  | 
11 | N[C@@]1(C(=O)O)CC[C@H]2[C@H](C(=O)O)[C@H]21 | inactive | inactive | inactive | inactive | inactive | inactive |  |  |  | 
12 | O=S(=O)(NC1CCC(c2cc(F)ccc2F)(S(=O)(=O)c2ccc(Cl)cc2)CC1)C(F)(F)F (stereo unspecified) | inactive | inactive | inactive | inactive | inactive | inactive |  |  |  | 
13 | C[C@@H]1O[C@@H](O[C@@H]2[C@@H](O)[C@H](O[C@H]3CC[C@@]4(C)C(CC[C@]5(C)C4CC=C4[C@@H]6CC(C)(C)CC[C@]6(C(=O)O[C@@H]6O[C@H](CO)[C@@H](O)[C@H](O)[C@H]6O)CC[C@]45C)C3(C)C)O[C@H](C(=O)O)[C@H]2O)[C@H](O)[C@H](O)[C@H]1O (stereo partly specified) | inactive | inactive |  |  |  |  | 0.705% [at 11.6 µM] | 312% [at 11.5 µM] | 2.86% [at 11.6 µM] | 12.9% [at 11.5 µM]
14 | C=C1CC23CC1CCC2C12OC(=O)C(C)(CCC1O)C2C3C(=O)O (stereo unspecified) | inactive | inactive | inactive | inactive | inactive | inactive |  |  |  | 
15 | CCCC(=O)C1CCN(c2ncnc3c2CN(C(=O)c2ccc(-c4ccccc4)cc2)CC3)CC1 | inactive | inactive | inactive | inactive | inactive | inactive |  |  |  | 
16 | C[C@@H]1CCN(C(=O)N2CCCC2)C[C@@H]1N(C)c1ncnc2[nH]ccc12 | inactive | inactive | inactive | inactive | inactive | inactive |  |  |  | 

Row | Compound | Potency [1] | Potency [2] | Potency [3] | Potency [4] | Potency [5] | Potency [6] | activity change, negative = inhibition [3] | activity change, negative = thiol reactive [4] | activity, negative = inhibition [5] | redox activity (% of DA3003) [6]
17 | CC1(C)CC[C@]2(C(=O)O[C@@H]3O[C@H](CO)[C@@H](O)[C@H](O)[C@H]3O)CC[C@]3(C)C(=CCC4[C@@]5(C)CC[C@H](O[C@@H]6O[C@H](C(=O)O)[C@@H](O)[C@H](O[C@@H]7O[C@H](CO)[C@H](O)[C@H](O)[C@H]7O)[C@H]6O)C(C)(C)C5CC[C@]43C)C2C1 (stereo partly specified) | inactive | inactive |  |  |  |  | -3.44% [at 11.6 µM] | 172% [at 11.5 µM] | 3.94% [at 11.6 µM] | 0.97% [at 11.5 µM]
18 | CCCOc1ccc(-c2nc(OC)c3ccccc3n2)cc1 | inactive | inactive | inactive | inactive | inactive | inactive |  |  |  | 
19 | CNS(=O)(=O)c1ccccc1Nc1nc(Nc2ccc(N3CCN(C)CC3)cc2OC)ncc1Cl | inactive | inactive | inactive | 2.38 µM (active) | inactive | inactive |  |  |  | 
20 | CCO[C@@H]1OC(=O)C[C@@H]1NC(=O)[C@@H]1CCCN1C(=O)[C@@H](NC(=O)c1ccc(N)c(Cl)c1)C(C)(C)C | inactive | inactive | inactive | inactive | inactive | inactive |  |  |  | 
21 | O=C(Nc1ccccc1-c1cn2c(CN3CCNCC3)csc2n1)c1ccc2ccccc2n1 | inactive | inactive | inactive | inactive | inactive | inactive |  |  |  | 
22 | CC(C)[C@H]1CC[C@@]2(O)COC(=O)[C@H]2[C@@H]1/C=C(\CO)C(=O)O | inactive | inactive | inactive | inactive | inactive | inactive |  |  |  | 
23 | C=C1CCC[C@]2(C)CC[C@@H](C(=C)C(=O)O)[C@H](O)[C@@H]12 | inactive | inactive | inactive | inactive | inactive | inactive |  |  |  | 
24 | COc1cc2ncnc(Nc3cccc(O)c3)c2cc1OC | inactive | inactive | inactive | inactive | inactive | inactive |  |  |  | 
25 | CCc1ccc(Cc2ccc3c(c2)[C@]2(OC3)O[C@H](CO)[C@@H](O)[C@H](O)[C@H]2O)cc1 | inactive | inactive | inactive | inactive | inactive | inactive |  |  |  | 
26 | CC1(C)CCC[C@]2(C)[C@H]3CC(=O)O[C@]3(C)CC[C@@H]12 | inactive | inactive | inactive | inactive | inactive | inactive |  |  |  | 
27 | Cc1ccc(NC(=O)C(=O)NC2CC(C)(C)NC(C)(C)C2)cc1 | inactive | inactive | inactive | inactive | inactive | inactive |  |  |  | 
28 | C/C=C1\[C@H](O[C@@H]2O[C@H](CO)[C@@H](O)[C@H](O)[C@H]2O)OC=C(C(=O)OC)[C@H]1CC(=O)O | inactive | inactive | inactive | inactive | inactive | inactive |  |  |  | 
29 | CC1(C)CCC[C@@]2(C)C1[C@H](OC(=O)/C=C/C=C/C(=O)O)C=C1COC(=O)[C@@]12O (stereo partly specified) | inactive | inactive | inactive | inactive | inactive | inactive |  |  |  | 
30 | CC(C)c1cc2c(c(O)c1O)[C@@]13CCCC(C)(C)[C@@H]1[C@H](OC3=O)C2=O | inactive | inactive | inactive | 2.33 µM (active) | inactive | 16.5 µM (active) |  |  |  | 
31 | Cc1[nH]c2ccccc2c1CCNC(=O)c1ccccc1F | inactive | inactive | inactive | 4.23 µM (active) | inactive | inactive |  |  |  | 
